# High-throughput results deposited in PubChem BioAssay by National Center for Advancing Translational Sciences (NCATS).
# This is a sample that favours compounds with a hit; in the whole collection about 1% have one here.
# gsp agonist: qHTS for Agonist of gsp, the Etiologic Mutation Responsible for Fibrous Dysplasia/McCune-Albright Syndrome: qHTS; gsp mutant cells, cAMP HTRF, 30 min; Potency, µM (top dose mostly 76.9 µM), for the others: at the highest dose activation (cAMP increase), actives largely listed as activators; 340,000 compounds, 0.13% hits; AID 624287, 2012; active = well fitted activation curve with a large enough effect; inconclusive = small, poorly fitted or top-dose-only effect, or another doubt; inactive = no such curve, though single readings can be large or run the other way; cell line not stated here;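 also: phosphodiesterase inhibitor Ro 20-1724 added with compounds to block cAMP breakdown; potency is read from the fitted curve at half-maximal effect; nearly all actives have a fitted effect of over 60% in size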
#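 Cells stably selected in G418 were plated at 2000/well, grown 16-24 hr, then given compounds in DMSO with the PDE inhibitor […] (300 uM solution added) for 30 min at 37C; cAMP was read by HTRF.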
# RXFP1 agonist: qHTS Assay for Agonists of the Relaxin Receptor RXFP1; Relaxin receptor 1 (Homo sapiens), Q9HBX9; 370,000 compounds, 0.3% hits; HEK293T-RXFP1 cAMP TR-FRET, 30 min; response scale: percent of porcine relaxin response, buffer zero; AID 2676, 2010; Potency, µM (doses to about 57.5 µM), for inactives: at the top dose activation, hits mostly activators; also: potency is read from the fitted curve at half-maximal effect; % is scaled to controls: 0 for no effect and ±100 for the full control effect; nearly all actives have a fitted effect of over 60% in size
#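 Agonist response is measured as cAMP accumulation in an RXFP1-transfected HEK293T line under PDE4 inhibition. Values are scaled between buffer-only and 29 nM porcine relaxin, and EC50s come from standard Hill equation fits.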
# miR-21 act: qHTS Assay for Modulators of miRNAs and/orActivators of miR-21; Potency, µM (series often up to 38.3 µM), without a hit: at the highest dose activity change, positive = activation, most hits filed as activators; 340,000 tested, under 10 active; HeLa miR-21 FLuc reporter, luciferase, 48 h; AID 2288, 2010;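 also: % of control where 0% means no effect; miR-21 action dims this reporter so a rising signal means less miR-21 action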
#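 HeLa miR-21-FLuc reporter line, endogenous miR-21; 2000 cells/well in DMEM/10% FBS; compound titration up to ~40uM final, 48 h, 37 degree Celsius; luciferase detection reagent, 15 min lysis, CCD luminescence.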
# KinaseGlo FLuc: Counterscreen for Luciferase (Kinase-Glo TM) Inhibition; Kinase-Glo luciferase, ATP luminescence, 8 min; 200,000 compounds, 0.28% hits; Luciferin 4-monooxygenase (Photuris pensylvanica), Q27757; Potency, µM (series often up to 38.3 µM), without a hit: at the highest dose activity change, negative = inhibition, actives largely listed as inhibitors; also: potency is read from the fitted curve at half-maximal effect; % is scaled to controls: 0 for no effect and ±100 for the full control effect; nearly all actives have a fitted effect of over 60% in size
#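 Luminescence was the read-out, taken after 8-minute incubation at ambient temperature. Luciferase turned over luciferin with 10 uM ATP in imidazole pH 7.2 buffer containing KCl, MgCl2, Tween 20 and BSA.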
# RXFP1 antag: qHTS Assay for Antagonists of the Relaxin Receptor RXFP1 | Relaxin receptor 1 (Homo sapiens), Q9HBX9 | HEK293-RXFP1, relaxin-stimulated cAMP HTRF, 30 min; hits give low values | activity change, negative = inhibition, % at 57.5 µM | 350,000 compounds, 0.59% hits | AID 1259400, 2018;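 active = activity change of -60% or lower, but not beyond a set lower limit; inconclusive = change between -60% and -40%, or beyond the set limit; inactive = change above -40%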; also: % is scaled to controls: 0 for no effect and ±100 for the full control effect
# gsp antag: qHTS for Antagonists of gsp, the Etiologic Mutation Responsible for Fibrous Dysplasia/McCune-Albright Syndrome: qHTS; gsp-mutant cells, cAMP HTRF, 30 min; Potency, µM (series often up to 76.9 µM), without a hit: top-dose activity change, negative = inhibition, most hits filed as inhibitors; 340,000 compounds, 0.4% hits; AID 624288, 2012; calls by dose curve; cell line not stated here;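 also: intracellular cAMP measured with PDE inhibitor Ro 20-1724 present during compound exposure; potency is read from the fitted curve at half-maximal effect; % is scaled to controls: 0 for no effect and ±100 for the full control effect; nearly all actives have a fitted effect of over 65% in size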
#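 Measurement of cellular cAMP by homogeneous time-resolved fluorescence following a 30 min compound exposure at 37C. The PDE inhibitor […] was present throughout; the assay buffer was DPBS with 0.05% BSA and 0.005% Tween 20.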
# Active calls of the source: *; ? = inconclusive; . = no result given; [ ] = dose if it differs, or a comment. Unless noted, calls follow the shape of the dose curve; as a rule, active = well fitted curve in the direction sought with a large enough effect; inconclusive = small, poorly fitted or top-dose-only effect, or another doubt; inactive = no such curve, though single readings can be large; an effect the other way counts as inactive or inconclusive.
SMILES,gsp agonist,RXFP1 agonist,miR-21 act,KinaseGlo FLuc,RXFP1 antag,gsp antag
Cn1c(=O)c2ncn(CC(=O)Nc3ccc4c5c(cccc35)CC4)c2n(C)c1=O,32µM*,9%,-11%,-2%,-5,-3%
CCOC(=O)c1c(-c2ccccc2)c[nH]c1C,-1%,.,.,.,-88*,4%
CCn1ccc2cc(S(=O)(=O)N3CCCN(C(=O)NCC(=O)OC)CC3)ccc21,.,0%,1%,.,.,.
O=C(OCC(=O)c1cccs1)c1ccccc1,-45%,1%,-31%,8.9µM*,-14,17%
NC(=S)N/N=C1\CC(c2ccc3c(c2)OCCCO3)Oc2ccc(F)cc21 (stereo not drawn),-14%,-5%,21%,.,-61*,-33%
O=C(CC1N=C2c3ccccc3N=C(SCc3cccc(Cl)c3)N2C1=O)NCCc1ccccc1 (stereo not drawn),.,5%,20%,.,-6,.
O=C(NCC(=O)N1CCN(S(=O)(=O)c2ccccc2)CC1)c1ccc2ccccc2c1,-29%,3%,.,.,4,?
CCc1cc(=O)oc2cc(C)cc(O)c12,?,?,-3%,1%,.,-1%
O=C(CSc1nc(-c2ccc(Cl)cc2)[nH]c(=O)n1)Nc1cccc(Cl)c1,6%[15.4 µM],0%,2%,.,-70*,-13%
CCOC(=O)c1cc2c(=O)n3ccccc3nc2n(CCOC)c1=NC(=O)c1cc2ccccc2o1,.,2%,-7%,.,.,.
CCC1Sc2ccc(S(=O)(=O)N3CCN(c4ccccc4)CC3)cc2NC1=O (stereo not drawn),?,0%,0%,.,-67*,-20%
O=C1Nc2ccccc2/C1=C\C(=O)c1ccccc1,?,0%,?,.,?,7%
COC(=O)c1sc(NC(=O)c2c(F)cccc2F)c(C#N)c1C,-28%,1%,0%,.,1,-27%
CC(C)Oc1ccc(C(=O)NC2CCCCC2)cc1,-5%,0%,-51%,-4%,-7,-1%
O=C(CN1C(=O)c2ccccc2C1=O)NCC1CCCO1 (stereo not drawn),?,15%,-4%,0%,3,13%
Cc1ccsc1/C=N/Nc1nc(=O)[nH]nc1C,4%,-2%,-30%,4.5µM*,-25,3%
CCC(C)(C)NC(=O)C1CCN(S(=O)(=O)c2c(C)noc2/C=C/c2ccc(C)cc2)CC1,.,1%,20%,.,.,.
Cc1ccc(C(=O)ONc2ccc(N=O)cc2)cc1,-11%,1%,1%,13µM*,5,4%
O=C(CCCCCn1c(=S)[nH]c2ccc(N3CCOCC3)cc2c1=O)NCc1ccc(Cl)cc1,-1%[15.4 µM],14%,0%,2%,-92*,10%
O=C(O)c1ccccc1C(=O)c1ccc(N2CCOCC2)c([N+](=O)[O-])c1,5%,0%,-1%,4%,-69*,1%
O=C(NNc1ccc([N+](=O)[O-])cc1)c1ccco1,3%,-2%,-2%,.,-2,-4%
COc1ccc(NC(=O)CN2CCCC2c2cccs2)cc1S(=O)(=O)N1CCCCC1 (stereo not drawn),17%,2%,.,.,-38,35µM*
CCOc1ccc(NC(=O)CC2C(=O)N(c3cccc(C)c3)C(=O)N2Cc2cccnc2)cc1 (stereo not drawn),.,2%,6%,.,0,.
CC(C)(C)NC(=O)c1cccc(NC(=O)Cc2cccs2)c1,9%[15.4 µM],-1%,-11%,-1%,7,9%
CCOC(=O)c1cccc(NC(=O)CSc2ncc3c(n2)-c2ccc(Cl)cc2N(Cc2ccccc2)S3(=O)=O)c1,.,32µM*,1%,.,.,.
COc1ccc(C(=O)/C=C2\C(=O)Nc3ccc(Br)cc32)cc1,0%,.,.,.,-75*,7%
CCc1ccc(NC2=NCC(c3ccccc3)S2)cc1 (stereo not drawn),-15%[15.4 µM],-1%,-39%,1%,-69*,?
